# PubChem BioAssay AID651593 (National Center for Advancing Translational Sciences (NCATS), 2012)
# Out of some 1,100 compounds screened, about 860 (78%) were called active. Another 19% or so got no clear call; they are omitted. Calls follow the shape of the dose curve; as a rule, active = well fitted activation curve with a large enough effect; inconclusive = small, poorly fitted or top-dose-only effect; inactive = flat fitted curve, though single readings scatter. So high a share suggests a set chosen from earlier hits. Some of the results follow.
# Experiment: qHTS of Nrf2 Activators: Hit Validation in Primary Assay; also: nearly all actives have a fitted effect of over 70% in size
# Settings: Nrf2/ARE reporter cell assay; Potency: activation; series mostly up to 46.1 µM
# Summary of the method: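 Luminescence from Steady-Glo lysis reagent, read after 30 min, reported ARE-luciferase activity in AREc32_fluc stable cells. Compounds were tested at several concentrations, incubated 24 h at 37 °C with 5% CO2 following overnight seeding.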
# Potency is read from the fitted curve at half-maximal effect.
row,SMILES,Potency
1,Cc1[nH]c2ccccc2c1N=Nc1ccccc1F,4110 nM (active)
2,COc1ccc(NC(=O)c2cc(-c3cccs3)on2)c(OC)c1,1300 nM (active)
3,O=C(/C=C/c1ccco1)NC(=S)Nc1nc(-c2ccc(Cl)cc2)cs1,inactive
4,O=C1S/C(=C\C=C\c2ccco2)C(=O)N1c1ccccc1,5800 nM (active)
5,Cc1ccccc1C(=O)Nc1nc2c(C)csc2c(=O)s1,2910 nM (active)
6,CN1CCCC1CCNc1ccc2c(=O)c3ccccc3oc2c1 (centres undefined),2060 nM (active)
7,Cc1csc2c(=O)sc(NC(=O)c3ccc(F)cc3Cl)nc12,2590 nM (active)
8,Cc1csc2c(=O)sc(NC(=O)c3cccs3)nc12,4110 nM (active)
9,COC(=O)c1ccccc1NC(=O)c1cc(-c2ccco2)on1,3260 nM (active)
10,CS/C(=C\C(=O)c1ccco1)Nc1ccccc1Cl,4610 nM (active)
11,CSc1ccccc1NC(=O)c1cc(-c2cccs2)on1,2910 nM (active)
12,Clc1ccsc1-c1csc(-c2cccnc2)n1,2060 nM (active)
13,Clc1nc(-c2ccccc2)cc(-c2ccccc2)n1,4110 nM (active)
14,Cc1ccccc1NC(=O)/C(C#N)=C\c1ccsc1,3660 nM (active)
15,Clc1cc(-c2ccccc2)nc(-c2ccccc2)n1,5800 nM (active)
16,Cc1noc(C)c1COc1ccccc1C(=O)NNC(=O)c1ccccc1F,3660 nM (active)
17,Cc1[nH]c2ccccc2c1N=Nc1ccccc1C(=O)O,2590 nM (active)
18,CCCCn1c(O)c(N=Nc2ccccn2)c2ccccc21,2910 nM (active)
19,COc1ccc(NC(=O)c2cc(-c3ccco3)on2)c(OC)c1,2310 nM (active)
20,CC(C)Nc1ccc(-c2nc(-c3ccco3)no2)cc1[N+](=O)[O-],2310 nM (active)
21,Cc1ccccc1NC(=O)/C(C#N)=C/c1ccsc1,4110 nM (active)
22,CC(C)CCn1c(O)c(N=Nc2ccccn2)c2ccccc21,2910 nM (active)
23,CNc1ccc(-c2nc(-c3ccco3)no2)cc1[N+](=O)[O-],1840 nM (active)
24,COC(=O)c1cc(=O)nc(NN=Cc2ccco2)s1,580 nM (active)
25,Cc1cc(Br)cn2c(Cc3ccccc3)c(-c3ccco3)nc12,16400 nM (active)
26,CC(C)N1C/C(=C/c2cccnc2)C(=O)/C(=C/c2cccnc2)C1,3660 nM (active)
27,O=C1S/C(=C\C=C\c2ccco2)C(=O)N1c1ccc(O)cc1,2310 nM (active)
28,COc1ccc(Cl)cc1NC(=O)c1cc(-c2ccco2)on1,2590 nM (active)
29,Cc1ccc(Cc2c(-c3ccco3)nc3c(C)cc(Br)cn23)cc1,20600 nM (active)
